From PubChem BioAssay (NCI)
Compounds without any hit were thinned out: in the full panel of roughly 79,000, 15% have a hit. Calls of active or inactive are those of the source. Rule as the data show it: active = growth inhibition above about 70%; inactive = the rest.

Experiments:
[1] = NCI Yeast Anticancer Drug Screen. Data for the mec2-1 strain (AID 157); conditions: S. cerevisiae mec2-1 strain, stronger effect = higher value
How it was run: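 Test agents were screened against the mec2-1 yeast strain, with defined DNA repair or cell cycle alteration. Growth was scored as inhibition against vehicle-only controls.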

[2] = NCI Yeast Anticancer Drug Screen. Data for the sgs1 mgt1 strain (AID 161);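 also: 0% = growth of cultures given vehicle only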; conditions: S. cerevisiae sgs1 mgt1 strain, stronger effect = higher value
How it was run: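 Test agents were incubated with a DNA-repair-mutant yeast strain. Growth was then read and compared against vehicle-treated controls.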

[3] = NCI Yeast Anticancer Drug Screen. Data for the CLN2oe strain (AID 163);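 also: 0% = growth of vehicle-only control cultures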; conditions: S. cerevisiae CLN2oe strain, stronger effect = higher value
How it was run: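 Here, growth inhibition in a cell-cycle-altered yeast strain after compound exposure was quantified against vehicle control growth.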

[4] = NCI Yeast Anticancer Drug Screen. Data for the bub3 strain (AID 167); conditions: S. cerevisiae bub3 mutant strain, stronger effect = higher value
How it was run: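 Inhibition values come from growth of compound-treated mutant yeast normalised to vehicle-treated controls.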

[5] = NCI Yeast Anticancer Drug Screen. Data for the wt2 strain (AID 169);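 also: 0% = growth of vehicle-treated yeast cultures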; conditions: S. cerevisiae wt2 strain growth inhibition, stronger effect = higher value
How it was run: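 Genetically defined yeast strains from a DNA-repair/cell-cycle panel were used. Compound-exposed yeast growth was measured, and the inhibition was calculated relative to vehicle treatment.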

[6] = NCI Yeast Anticancer Drug Screen. Data for the mlh1 strain (AID 171);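 also: 0% = growth of vehicle-treated control cultures of the same strain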; conditions: S. cerevisiae mlh1 strain growth inhibition, stronger effect = higher value
How it was run: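 Here the genetically defined yeast mutant is grown with each compound, and the extent to which its growth falls below that of vehicle-exposed cells is reported.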

[7] = NCI Yeast Anticancer Drug Screen. Data for the sgs1 strain (AID 173);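 also: 0% = growth of vehicle-only control cultures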; conditions: S. cerevisiae sgs1 mutant, stronger effect = higher value
How it was run: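 Relative growth inhibition, referenced to vehicle, was determined in a yeast strain with a defined alteration affecting DNA damage repair or cell cycle control after compound exposure.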

[8] = NCI Yeast Anticancer Drug Screen. Data for the mlh1 rad18 strain (AID 175); conditions: S. cerevisiae mlh1 rad18 strain growth inhibition, stronger effect = higher value
How it was run: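 In this whole-cell yeast screen, a strain with altered DNA damage repair is challenged with compound, and its growth is measured against matched vehicle-treated controls.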

[9] = NCI Yeast Anticancer Drug Screen. Data for the rad18 strain (AID 177); conditions: S. cerevisiae rad18 mutant growth inhibition, stronger effect = higher value
How it was run: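 Screen uses a yeast strain with a defined lesion in DNA damage repair; compound effect is read as loss of growth compared to untreated vehicle cultures.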

[10] = NCI Yeast Anticancer Drug Screen. Data for the rad52 strain (AID 147);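 also: 0% = growth of vehicle-treated control cultures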; conditions: S. cerevisiae rad52 mutant growth inhibition, stronger effect = higher value
How it was run: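 Measured: yeast growth inhibition. System: strain with a defined DNA damage repair alteration. Reference: vehicle-treated control cultures.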

[11] = NCI Yeast Anticancer Drug Screen. Data for the wt1 strain (AID 149);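 also: 0% = growth of vehicle-treated wt1 cultures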; conditions: S. cerevisiae wt1 strain (SPY 50644) growth inhibition, stronger effect = higher value
How it was run: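 Vehicle-normalised growth inhibition; strain wt1; compound exposure.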

[12] = NCI Yeast Anticancer Drug Screen. Data for the mgt1 strain (AID 153); conditions: S. cerevisiae mgt1 mutant growth inhibition, stronger effect = higher value
How it was run: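 After exposure of the mgt1 yeast mutant to compound, growth was measured and reported as inhibition compared with vehicle controls.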

[13] = NCI Yeast Anticancer Drug Screen. Data for the rad50 strain (AID 155);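 also: 0% = growth of vehicle-only cultures of the same strain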; conditions: S. cerevisiae rad50 strain growth inhibition, stronger effect = higher value
How it was run: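 A DNA repair-deficient yeast mutant serves as the test organism; compound-induced growth inhibition is calculated against vehicle-treated cells.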

[14] = NCI Yeast Anticancer Drug Screen. Data for the rad14 strain (AID 159);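 also: 0% = growth of vehicle-treated control cultures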; conditions: S. cerevisiae rad14 strain growth inhibition, stronger effect = higher value
How it was run: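 Vehicle-treated cultures served as the baseline for growth inhibition of a DNA repair-mutant yeast strain exposed to each compound.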

[15] = NCI Yeast Anticancer Drug Screen. Data for the cln2 rad14 strain (AID 165);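 also: 0% = growth equal to vehicle treated cultures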; conditions: S. cerevisiae cln2 rad14 strain, stronger effect = higher value
How it was run: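 Growth of compound-exposed yeast (cln2 rad14 genotype) measured and expressed as inhibition relative to vehicle.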

[16] = NCI Yeast Anticancer Drug Screen. Data for the rad50EPP+ strain (AID 151);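 also: 0% = growth of vehicle-treated control cultures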; conditions: S. cerevisiae rad50 mutant strain, stronger effect = higher value
How it was run: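 One strain with a rad50 alteration (rad50EPP+) was compound-treated, its growth then compared to that of vehicle controls.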

[17] = at 5.0 µM (retest, dose inferred, filed as 0.5)
[18] = at 50.0 µM (retest, dose inferred, filed as 5.0)

Measured: growth inhibition

CC(C)S(=O)(=O)/C=C\S(=O)(=O)C(C)C
inactive: [1]; [17] -45% | [1]; at 11.0 µM 7% | [1]; at 33.0 µM 58% | [1]; [18] 69% | [1]; at 50.0 µM 62.8% | [2]; [17] -56% | [3]; at 1.2 µM -6% | [3]; at 3.7 µM -4% | [3]; at 11.0 µM 4% | [3]; at 33.0 µM 28% | [4]; at 1.2 µM -4% | [4]; at 3.7 µM 1% | [4]; [17] -71% | [4]; at 11.0 µM 5% | [4]; at 33.0 µM 52% | [4]; at 50.0 µM 50.6% | [5]; at 1.2 µM 5% | [5]; at 3.7 µM 15% | [5]; at 11.0 µM 44% | [6]; at 1.2 µM -8% | [6]; at 3.7 µM -1% | [6]; at 11.0 µM 1% | [6]; at 33.0 µM 64% | [7]; at 1.2 µM -5% | [7]; at 3.7 µM -8% | [7]; at 11.0 µM 30% | [8]; [17] -133% | [9]; at 1.2 µM -2% | [9]; at 3.7 µM 5% | [9]; at 11.0 µM 19%
active: [1]; at 100.0 µM 93% | [2]; [18] 76% | [2]; at 50.0 µM 72% | [3]; at 100.0 µM 85% | [4]; [18] 81% | [4]; at 100.0 µM 92% | [5]; at 33.0 µM 90% | [5]; at 100.0 µM 99% | [6]; at 100.0 µM 96% | [7]; at 33.0 µM 80% | [7]; at 100.0 µM 98% | [8]; [18] 85% | [8]; at 50.0 µM 82.8% | [9]; at 33.0 µM 78% | [9]; at 100.0 µM 93%

CCOC(=O)/C(=C/c1cccc(Cl)c1)N(CC)CC
inactive: [10]; at 1.2 µM 10% | [10]; at 3.7 µM 13% | [10]; at 11.0 µM 12% | [10]; at 33.0 µM 49% | [11]; at 1.2 µM 8% | [11]; at 3.7 µM 13% | [11]; at 11.0 µM 22% | [11]; at 33.0 µM 43% | [12]; at 1.2 µM 8% | [12]; at 3.7 µM 9% | [12]; at 11.0 µM 27% | [12]; at 33.0 µM 51% | [13]; at 1.2 µM -1% | [13]; at 3.7 µM 5% | [13]; [17] 17% | [13]; at 11.0 µM 6% | [13]; at 33.0 µM 39% | [1]; at 1.2 µM 6% | [1]; at 3.7 µM 2% | [1]; [17] -22% | [1]; at 11.0 µM 7% | [1]; at 33.0 µM 46% | [14]; at 1.2 µM -12% | [14]; at 3.7 µM 10% | [14]; at 11.0 µM 12% | [14]; at 33.0 µM 46% | [2]; [17] 10% | [3]; at 1.2 µM 8% | [3]; at 3.7 µM -9% | [3]; at 11.0 µM 20% | [3]; at 33.0 µM 45% | [15]; [17] 43% | [4]; at 1.2 µM 30% | [4]; at 3.7 µM 18% | [4]; [17] 17% | [4]; at 11.0 µM 24% | [4]; at 33.0 µM 55% | [5]; at 1.2 µM 5% | [5]; at 3.7 µM 11% | [5]; at 11.0 µM 13% | [5]; at 33.0 µM 40% | [6]; at 1.2 µM 18% | [6]; at 3.7 µM 13% | [6]; at 11.0 µM 7% | [6]; at 33.0 µM 48% | [7]; at 1.2 µM 26% | [7]; at 3.7 µM 30% | [7]; at 11.0 µM 41% | [7]; at 33.0 µM 62% | [8]; [17] -9%
active: [10]; at 100.0 µM 96% | [11]; at 100.0 µM 96% | [12]; at 100.0 µM 93% | [13]; [18] 75% | [13]; at 50.0 µM 77.4% | [13]; at 100.0 µM 95% | [1]; [18] 86% | [1]; at 50.0 µM 78.5% | [1]; at 100.0 µM 95% | [14]; at 100.0 µM 93% | [2]; [18] 90% | [2]; at 50.0 µM 83% | [3]; at 100.0 µM 96% | [15]; [18] 94% | [15]; at 50.0 µM 87.5% | [4]; [18] 90% | [4]; at 50.0 µM 83.5% | [4]; at 100.0 µM 96% | [5]; at 100.0 µM 97% | [6]; at 100.0 µM 91% | [7]; at 100.0 µM 96% | [8]; [18] 83% | [8]; at 50.0 µM 78.2%

CN(CCOc1ccc(Cl)cc1)CCOc1ccc(Cl)cc1
active: [10]; at 33.0 µM 90% | [10]; at 100.0 µM 99% | [11]; at 100.0 µM 99% | [13]; at 33.0 µM 97% | [13]; [18] 97% | [13]; at 50.0 µM 99.2% | [13]; at 100.0 µM 99% | [1]; at 33.0 µM 93% | [1]; [18] 99% | [1]; at 50.0 µM 99.5% | [1]; at 100.0 µM 99% | [2]; [18] 99% | [2]; at 50.0 µM 99.7% | [3]; at 33.0 µM 90% | [3]; at 100.0 µM 99% | [15]; [18] 97% | [15]; at 50.0 µM 99.5% | [4]; at 33.0 µM 97% | [4]; [18] 98% | [4]; at 50.0 µM 99.6% | [4]; at 100.0 µM 97% | [5]; at 33.0 µM 89% | [5]; at 100.0 µM 99% | [6]; at 33.0 µM 98% | [6]; at 100.0 µM 99% | [7]; at 33.0 µM 98% | [7]; at 100.0 µM 99% | [8]; [18] 99% | [8]; at 50.0 µM 99.5% | [9]; at 33.0 µM 80% | [9]; at 100.0 µM 99%
inactive: [10]; at 1.2 µM 8% | [10]; at 3.7 µM 18% | [10]; at 11.0 µM 50% | [11]; at 1.2 µM 7% | [11]; at 3.7 µM 7% | [11]; at 11.0 µM 10% | [11]; at 33.0 µM 39% | [16]; at 1.2 µM 4% | [16]; at 3.7 µM 7% | [16]; at 11.0 µM 7% | [16]; at 33.0 µM 3% | [16]; at 100.0 µM 56% | [13]; at 1.2 µM 11% | [13]; at 3.7 µM 17% | [13]; [17] 13% | [13]; at 11.0 µM 51% | [1]; at 1.2 µM 12% | [1]; at 3.7 µM 16% | [1]; [17] 5% | [1]; at 11.0 µM 36% | [2]; [17] 25% | [3]; at 1.2 µM 20% | [3]; at 3.7 µM 18% | [3]; at 11.0 µM 50% | [15]; [17] 11% | [4]; at 1.2 µM 16% | [4]; at 3.7 µM 23% | [4]; [17] 10% | [4]; at 11.0 µM 60% | [5]; at 1.2 µM 8% | [5]; at 3.7 µM 11% | [5]; at 11.0 µM 26% | [6]; at 1.2 µM 13% | [6]; at 3.7 µM 17% | [6]; at 11.0 µM 41% | [7]; at 1.2 µM 18% | [7]; at 3.7 µM 23% | [7]; at 11.0 µM 48% | [8]; [17] 22% | [9]; at 1.2 µM 14% | [9]; at 3.7 µM 11% | [9]; at 11.0 µM 23%
